Test results published in the supplement of paper PMC9694430.
Several values for one entry are separate records, joined by “and”; a condition that tells them apart may be missing. Equal values may be shown once. Where a name gives a salt, the structure may show the parent alone.

Legend:
Experiment in all cases: thermal shift delta Tm vs DMSO control; higher = stronger stabilization (binding)
Conditions in all cases: 12.5 µM; protein concentration 2 µM
LOC_OS02G45750-cb003 = tested on: LOC_OS02G45750-cb003
Method in brief: (§1)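 Compounds dissolved in DMSO were added to purified rice kinase domain constructs, which had been expressed in E. coli, for differential scanning fluorimetry. Each well held 19.5 μl of 2 μM kinase in 100 mM potassium phosphate pH 7.5, 150 mM NaCl, 10% glycerol and 5 × SYPRO Orange. Fluorescence was followed from 25°C to 95°C at a rate of 0.05°C/s. Shifts in Boltzmann-fitted melting temperature are triplicate means relative to DMSO-only protein.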

LOC_OS02G54510-cb004 = tested on: LOC_OS02G54510-cb004
Method in brief: as §1

LOC_OS03G04050-cb001 = tested on: LOC_OS03G04050-cb001
Method in brief: as §1

LOC_OS03G12390-cb001 = tested on: LOC_OS03G12390-cb001
Method in brief: as §1

LOC_OS03G27990-cb004 = tested on: LOC_OS03G27990-cb004
Method in brief: as §1

LOC_OS03G50450-cb001 = tested on: LOC_OS03G50450-cb001
Method in brief: as §1

LOC_OS03G50810-cb003 = tested on: LOC_OS03G50810-cb003
Method in brief: as §1

LOC_OS04G35114-cb001 = tested on: LOC_OS04G35114-cb001
Method in brief: as §1

LOC_OS04G38480-cb003 = tested on: T1, LOC_OS04G38480-cb003
T1 sequence (whole entry): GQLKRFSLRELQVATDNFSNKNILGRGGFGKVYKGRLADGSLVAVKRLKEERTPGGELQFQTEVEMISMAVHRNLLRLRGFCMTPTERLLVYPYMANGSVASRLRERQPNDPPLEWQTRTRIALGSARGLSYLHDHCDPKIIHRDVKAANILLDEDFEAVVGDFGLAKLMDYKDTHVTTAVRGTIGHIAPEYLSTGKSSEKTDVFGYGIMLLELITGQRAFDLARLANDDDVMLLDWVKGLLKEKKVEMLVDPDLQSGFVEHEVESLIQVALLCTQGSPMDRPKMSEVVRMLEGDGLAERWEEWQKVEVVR
Method in brief: as §1

LOC_OS04G41100-cb001 = tested on: T2, LOC_OS04G41100-cb001
T2 sequence (whole entry): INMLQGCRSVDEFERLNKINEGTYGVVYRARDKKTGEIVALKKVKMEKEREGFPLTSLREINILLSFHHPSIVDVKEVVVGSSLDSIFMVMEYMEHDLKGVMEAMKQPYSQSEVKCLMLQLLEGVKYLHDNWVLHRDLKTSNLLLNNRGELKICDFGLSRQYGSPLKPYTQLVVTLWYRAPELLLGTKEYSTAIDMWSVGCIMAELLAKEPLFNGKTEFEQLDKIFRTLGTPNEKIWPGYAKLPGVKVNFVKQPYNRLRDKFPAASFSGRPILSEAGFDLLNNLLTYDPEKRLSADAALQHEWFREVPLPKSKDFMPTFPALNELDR
Method in brief: as §1

LOC_OS04G57630-cb004 = tested on: LOC_OS04G57630-cb004
Method in brief: as §1

LOC_OS05G07850-cb002 = tested on: LOC_OS05G07850-cb002
Method in brief: as §1

LOC_OS05G16824-cb004 = tested on: LOC_OS05G16824-cb004
Method in brief: as §1

LOC_OS05G28520-cb001 = tested on: LOC_OS05G28520-cb001
Method in brief: as §1

LOC_OS05G30820-cb001 = tested on: LOC_OS05G30820-cb001
Method in brief: as §1

LOC_OS05G43570-cb004 = tested on: LOC_OS05G43570-cb004
Method in brief: as §1

LOC_OS06G16330-cb003 = tested on: LOC_OS06G16330-cb003
Method in brief: as §1

LOC_OS06G22820-cb001 = tested on: T3, LOC_OS06G22820-cb001
T3 sequence (whole entry): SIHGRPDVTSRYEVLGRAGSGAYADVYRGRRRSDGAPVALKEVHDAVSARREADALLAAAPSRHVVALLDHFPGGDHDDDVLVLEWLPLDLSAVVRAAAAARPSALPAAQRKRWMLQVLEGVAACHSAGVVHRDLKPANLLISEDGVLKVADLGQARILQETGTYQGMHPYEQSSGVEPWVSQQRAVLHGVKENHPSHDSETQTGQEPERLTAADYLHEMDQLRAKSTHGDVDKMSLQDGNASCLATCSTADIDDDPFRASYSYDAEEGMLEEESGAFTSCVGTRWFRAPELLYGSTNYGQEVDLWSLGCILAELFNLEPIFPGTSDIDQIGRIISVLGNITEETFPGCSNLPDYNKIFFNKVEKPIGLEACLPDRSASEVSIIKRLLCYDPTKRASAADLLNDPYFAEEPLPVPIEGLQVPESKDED
Method in brief: as §1

LOC_OS07G06570-cb004 = tested on: LOC_OS07G06570-cb004
Method in brief: as §1

LOC_OS07G07230-cb001 = tested on: LOC_OS07G07230-cb001
Method in brief: as §1

Sequence of LOC_OS06G16330-cb003 (as listed by the source): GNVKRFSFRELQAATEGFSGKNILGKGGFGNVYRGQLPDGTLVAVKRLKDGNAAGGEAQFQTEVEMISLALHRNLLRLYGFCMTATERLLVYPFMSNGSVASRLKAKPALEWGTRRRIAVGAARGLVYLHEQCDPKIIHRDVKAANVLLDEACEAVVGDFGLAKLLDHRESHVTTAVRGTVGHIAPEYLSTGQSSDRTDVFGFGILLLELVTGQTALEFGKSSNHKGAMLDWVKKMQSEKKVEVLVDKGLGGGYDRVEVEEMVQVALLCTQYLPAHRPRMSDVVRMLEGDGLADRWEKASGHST

| SMILES | thermal shift delta Tm (LOC_OS02G45750-cb003) | thermal shift delta Tm (LOC_OS02G54510-cb004) | thermal shift delta Tm (LOC_OS03G04050-cb001) | thermal shift delta Tm (LOC_OS03G12390-cb001) | thermal shift delta Tm (LOC_OS03G27990-cb004) | thermal shift delta Tm (LOC_OS03G50450-cb001) | thermal shift delta Tm (LOC_OS03G50810-cb003) | thermal shift delta Tm (LOC_OS04G35114-cb001) | thermal shift delta Tm (LOC_OS04G38480-cb003) | thermal shift delta Tm (LOC_OS04G41100-cb001) | thermal shift delta Tm (LOC_OS04G57630-cb004) | thermal shift delta Tm (LOC_OS05G07850-cb002) | thermal shift delta Tm (LOC_OS05G16824-cb004) | thermal shift delta Tm (LOC_OS05G28520-cb001) | thermal shift delta Tm (LOC_OS05G30820-cb001) | thermal shift delta Tm (LOC_OS05G43570-cb004) | thermal shift delta Tm (LOC_OS06G16330-cb003) | thermal shift delta Tm (LOC_OS06G22820-cb001) | thermal shift delta Tm (LOC_OS07G06570-cb004) | thermal shift delta Tm (LOC_OS07G07230-cb001) |
| --- | --- | --- | --- | --- | --- | --- | --- | --- | --- | --- | --- | --- | --- | --- | --- | --- | --- | --- | --- | --- |
| Nc1ncccc1-c1nc2ccc(-c3ccccc3)nc2n1-c1ccc(C2(N)CCC2)cc1 [Miransertib (ARQ 092) HCl] | 0.57 °C | -0.18 °C | 0.2 °C | -0.09 °C | 0.04 °C | 0.49 °C | -0.05 °C | 0.38 °C | 0.6 °C | 0.18 °C | -0.29 °C | 1.08 °C | -5.68 °C | -0.2 °C | 0.04 °C | 0.09 °C | -0.91 °C | 0.24 °C | 1.32 °C | 0.36 °C |
| C[C@@H]1COCCN1c1cc(C2([S@](C)(=N)=O)CC2)nc(-c2cc[nH]c3nccc2-3)n1 | 0.39 °C | 0.1 °C | 0.32 °C | -0.31 °C | 0.13 °C | 0.46 °C | 0.2 °C | 2.45 °C | 0.68 °C | 0.52 °C | -0.11 °C | 3.99 °C | -2.04 °C | 0.65 °C | 0.15 °C | 0.19 °C | 0.37 °C | -0.1 °C | 0.71 °C | -0.05 °C |
| COc1cc(Nc2ncc(F)c(Nc3ccc4c(n3)N(COP(=O)(O)O)C(=O)C(C)(C)O4)n2)cc(OC)c1OC [R788 (Fostamatinib) Disodium] | 2.5 °C | 0.47 °C | 0.33 °C | 1.17 °C | 1.08 °C | 7.52 °C | 2.27 °C | 2.02 °C | 2.06 °C | 0.34 °C | 0.34 °C | 7.08 °C | 6.19 °C | 0.86 °C | 1.5 °C | 0.56 °C | 6.28 °C | 0.9 °C | 1.71 °C | 0.59 °C |
| C[C@@H](Nc1cc(F)cc(F)c1)c1cc(C(=O)N(C)C)cc2c(=O)cc(N3CCOCC3)oc12 | -0.34 °C | -0.01 °C | 0.03 °C | 0 °C | 0.1 °C | -0.15 °C | 0.15 °C | 0.51 °C | 1.21 °C | 0.16 °C | 0.46 °C | -0.67 °C | -4.22 °C | 0.89 °C | 0.53 °C | 0.2 °C | -0.67 °C | 0.43 °C | 1.06 °C | 0.35 °C |
| O=C(Nc1nc2cccc(-c3ccc(CN4CCS(=O)(=O)CC4)cc3)n2n1)C1CC1 [Filgotinib (GLPG0634)] | 1.04 °C | 0.58 °C | 0.6 °C | 0.31 °C | 0.64 °C | 1.73 °C | 0.86 °C | 1.37 °C | 1.66 °C | 0.6 °C | 0 °C | 4.98 °C | 1.83 °C | 0.76 °C | 0.46 °C | 0.12 °C | 5.12 °C | 0.31 °C | 0.9 °C | 0.58 °C |
| CNc1nc(-c2ccc3c(N)n[nH]c3c2)cc(N2C[C@@H](C(=O)NC3CCCCC3)CC[C@H]2C)n1 | 0.45 °C | 0.92 °C | 0.58 °C | 0.25 °C | 0.2 °C | 0.38 °C | 0.87 °C | 0.5 °C | 1.14 °C | 0.66 °C | 0.37 °C | 2.19 °C | -1.52 °C | 0.81 °C | 0.31 °C | 0.65 °C | 0.1 °C | 0.79 °C | 1.92 °C | 0.33 °C |
| Cc1ccc(NC(=O)c2cccc(C(C)(C)C#N)c2)cc1Nc1ccc2ncn(C)c(=O)c2c1 | 1.15 °C | 1.43 °C | 0.45 °C | 0.66 °C | 0.38 °C | 0.1 °C | 0.54 °C | 0.51 °C | 0.88 °C | 0.24 °C | 0.41 °C | 0.77 °C | -1.17 °C | 0.69 °C | 0.63 °C | 0.64 °C | 0.8 °C | 0.86 °C | 0.75 °C | 0.34 °C |
| N#CC1(c2ccc(NC(=O)c3cccnc3NCc3ccncc3)cc2)CCCC1 [Apatinib] | 0.45 °C | 1.36 °C | 0.07 °C | -0.19 °C | 0.11 °C | 0.69 °C | 0.22 °C | 0.72 °C | 0.83 °C | 0.11 °C | 0.34 °C | 0.8 °C | -5.15 °C | 0.2 °C | 0.66 °C | 0.51 °C | -0.32 °C | 0.38 °C | 1.2 °C | 0.05 °C |
| CO[C@H]1C[C@@H]2CC[C@@H](C)[C@@](O)(O2)C(=O)C(=O)N2CCCC[C@H]2C(=O)O[C@H]([C@H](C)C[C@@H]2CC[C@@H](OP(C)(C)=O)[C@H](OC)C2)CC(=O)[C@H](C)/C=C(\C)[C@@H](O)[C@@H](OC)C(=O)[C@H](C)C[C@H](C)/C=C/C=C/C=C/1C [Ridaforolimus (Deforolimus, MK-8669)] | 0.46 °C | -0.33 °C | 0.25 °C | 0.04 °C | 0.01 °C | -0.11 °C | -0.15 °C | 0.34 °C | 0.98 °C | 0.85 °C | -0.31 °C | 0.02 °C | -1.14 °C | 0.42 °C | 0.41 °C | 0.24 °C | -0.22 °C | 0.77 °C | 1.03 °C | 0.31 °C |
| C[C@@H](Oc1ccc2[nH]nc(/C=C/c3cnn(CCO)c3)c2c1)c1c(Cl)cncc1Cl | 13.1 °C | 7.93 °C | 0.05 °C | 10.5 °C | 9.48 °C | 6.65 °C | 6.58 °C | 12.3 °C | 5.56 °C | 1.48 °C | 8.94 °C | 16 °C | 12.1 °C | 1.22 °C | 6.07 °C | 0.92 °C | 15.1 °C | -0.35 °C | 0.87 °C | 0.66 °C |
| CO[C@@H](C(=O)N1Cc2[nH]nc(NC(=O)c3ccc(N4CCN(C)CC4)cc3)c2C1)c1ccccc1 | 6.97 °C | 0.95 °C | 0.25 °C | 4.21 °C | 0.41 °C | -0.04 °C | 3.61 °C | 4.16 °C | 2.5 °C | 1.51 °C | 2.02 °C | 6.58 °C | 5.14 °C | 0.31 °C | 0.48 °C | 0.25 °C | 7.87 °C | 2.69 °C | 0.66 °C | 0 °C |
| C[C@@H]1CCN(C(=O)CC#N)C[C@@H]1N(C)c1ncnc2[nH]ccc12 | 0.35 °C and 0.85 °C | 0.3 °C and 0.25 °C | 0.21 °C and 0.74 °C | 0.19 °C and 0.26 °C | 0.12 °C and 0.5 °C | 0.32 °C and 0.68 °C | 0.11 °C and 0.63 °C | 0.38 °C and 0.48 °C | 0.3 °C and 0.6 °C | -0.01 °C and 0.47 °C | -0.1 °C and 0.49 °C | 2.97 °C and 3.63 °C | -1.07 °C and 0.7 °C | 0.03 °C and 0.86 °C | 0.42 °C and 0.38 °C | 0.33 °C and 0.16 °C | 0.7 °C and 0.62 °C | 0.46 °C and 1.08 °C | 0.55 °C and 1.39 °C | 0.32 °C and -0.21 °C |
